Source: PubChem BioAssay (several laboratories)
Bcl-xL primary – inhibitors of human Bcl-xL, primary screen, biochemical, fluorescence polarization, HTS. Bcl-2-like protein 1 (Homo sapiens), Q07817. GST-Bcl-xL / FITC-Bim BH3 peptide fluorescence polarization. inhibition, % at 10.9 µM. 0.7% of 320,000 active;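 active = inhibition above the mean of all tested compounds plus 3 SD, cutoff set per campaign, cut at about 30% in these data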;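 note: 0% = DMSO wells and 100% = unlabeled Bim-BH3 peptide competitor; inhibitors lower millipolarization by displacing the labeled peptide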
MCL1-BIM inh – inhibitors of MCL1 binding to BIM-BH3, primary screen, biochemical, fluorescence polarization; Induced myeloid leukemia cell differentiation protein Mcl-1 (Homo sapiens), Q07820; GST-MCL1 / FITC-Bim-BH3 fluorescence polarization; inhibition, % at 10.9 µM; 0.68% of 320,000 active; AID 2057, 2009;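 active = inhibition above the mean inhibition of all tested compounds plus 3 SD, set per campaign, cut at about 40% in these data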;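 note: 0% = DMSO wells and 100% = unlabeled Bim-BH3 peptide control; higher means more loss of mP so more displacement of Bim peptide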
MEX-5 binding – MEX-5 zinc finger RNA-binding disruptors – biochemical, C. elegans, fluorescence polarization, MLPCN library, primary screen; activity score (negative = inhibition of binding), % at 10 µM; 0.38% of 300,000 active; AID 1832, 2009; MEX-5/FITC-TCR2 RNA binding; active compounds read low; Zinc finger protein mex-5 (Caenorhabditis elegans), Q9XUB2;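 active = inhibition past about -25% in most replicates, and total fluorescence under double the plate's negative control median, limit read from the data; inconclusive = replicates evenly split on the limit, or fluorescence at least double controls; inactive = too little inhibition in most replicates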;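 note: 0% = DMSO and -100% = 5 µM competing unlabeled TCR2 RNA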
GLD-1 TGE inh – GLD-1/TGE RNA complex disruptors, primary screen, biochemical, fluorescence polarization. purified GLD-1 + fluorescein TGE RNA. AID 2280, 2010. inhibition, % at 5.96 µM. Female germline-specific tumor suppressor gld-1 (Caenorhabditis elegans), Q17339. 0.44% of 320,000 active;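 active = percent inhibition above a per-plate cutoff, the plate mean of test compounds plus 3 SD, cut at about 30% in these data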;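 note: 0% = DMSO wells with GLD-1 and probe and 100% = wells lacking GLD-1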
Target sequence (Q17339 whole entry, looked up): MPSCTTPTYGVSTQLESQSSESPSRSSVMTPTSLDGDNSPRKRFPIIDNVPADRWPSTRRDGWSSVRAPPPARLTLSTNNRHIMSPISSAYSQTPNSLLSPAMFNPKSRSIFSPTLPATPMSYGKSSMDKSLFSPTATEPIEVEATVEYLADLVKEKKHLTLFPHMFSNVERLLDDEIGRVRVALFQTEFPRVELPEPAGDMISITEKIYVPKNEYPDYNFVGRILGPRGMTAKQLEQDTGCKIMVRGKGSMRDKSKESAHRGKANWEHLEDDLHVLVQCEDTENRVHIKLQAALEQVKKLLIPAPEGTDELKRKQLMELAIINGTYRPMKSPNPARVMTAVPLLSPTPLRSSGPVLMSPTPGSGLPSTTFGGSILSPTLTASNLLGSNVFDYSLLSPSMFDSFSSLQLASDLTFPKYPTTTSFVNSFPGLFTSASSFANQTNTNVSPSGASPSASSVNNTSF
EBV gp42 inh – Epstein-Barr virus gp42 inhibitors, primary screen, biochemical, uHTS, fluorescence polarization. Glycoprotein 42 (Epstein-Barr virus (strain AG876)), Q1HVG2. Fluorescence polarization binding assay, mP read-out. inhibition, % (tested at 21.74 µM). 0.42% of 220,000 active; in the data active = inhibition above about 50%
E coli Lon inh – inhibitors of E. coli Lon protease, primary screen, biochemical, fluorescence polarization. P0A9M0. purified E. coli Lon protease. 0.42% of 360,000 active. inhibition, % at 7.94 µM; in the data active = inhibition above about 13%, passing the limit was not always enough;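 note: 0% = enzyme with probe and DMSO and 100% = no enzyme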
Starred values were filed as active, the others as inactive; ? = inconclusive; . = no result shown. Only some compounds are listed: those with a hit (about 1.5% of all), similar ones and a draw of the others.

SMILES	Bcl-xL primary	MCL1-BIM inh	MEX-5 binding	GLD-1 TGE inh	EBV gp42 inh	E coli Lon inh
Cc1cc(O)c2c(c1)C(=O)[C@@]13Oc4c5c(c(O)c6c(O)cc(C)cc46)C(=O)C[C@H](O)[C@H]5[C@@H]1[C@@H](O)CC(=O)C3=C2O	.	.	.	.	.	20*
COc1ccc(NC(=O)c2nc3nccc(C)n3n2)cn1	34*	36	-19	13	12	-6
Oc1ccccc1/C=N/n1c(-c2ccccc2)n[nH]c1=S	-35	-14	0	3	.	6
CN(C)c1ccc(/C=C(\C#N)C(=O)NCc2ccco2)cc1	-10	-9	-42*	-46	-27	.
Cc1c(N=C2N=C(NC(=O)NC(C)(C)C)c3ccccc32)c(=O)n(-c2ccccc2)n1C	2	5	-2	6	-8	-5
CN1CCc2c(sc3c2C(=O)NC(c2ccccc2)N3)C1 (configuration not stated)	41*	34	-10	5	-57	-64
N#C/C(=C\c1ccccc1[N+](=O)[O-])C(=O)Nc1ccc(S(N)(=O)=O)cc1	33*	29	-6	29	43	8
Cc1cc(C(=O)NNC(=O)CCCCC(=O)NNC(=O)c2cc(C)[nH]n2)n[nH]1	-1	11	-37*	7	2	-10
CN1C(=O)[C@@H]2[C@H](C1=O)[C@@H]1C(=O)Nc3ccccc3C(=O)N1[C@@H]2c1cccc(Br)c1	20	19	-6	12	.	1
CC(=O)c1c(O)cc(O)c(C(C)=O)c1O	22	21	-7	23	-23	-1
COc1ccc(-c2nnc(Nc3ccc(S(=O)(=O)Nc4nccs4)cc3)c3ccccc23)cc1	.	.	1	.	52*	-3
COc1ccccc1Nc1nc2cc(C)ccc2cc1C#N	0	-8	0	-13	-12	-4
O=C(CCn1nc(-c2ccc(Cl)cc2)c2ccccc2c1=O)NN1CCOCC1	7	6	-3	3	-10	-9
CC(=O)c1c(O)cc(O)cc1CC(=O)O	27	32	-29*	20	43	-7
C=CS(=O)(=O)N(Cc1ccccc1Br)[C@H](CO)CC(C)C	.	.	.	.	.	0
CCOC(=O)C1CCN(C(=O)COC(=O)CSc2ccccc2C)CC1	.	.	.	3	.	1
N#C/C(=C/c1ccco1)c1nc2ccccc2s1	33*	5	-4	11	-8	1
O=C(CCCN=C1NS(=O)(=O)c2ccccc21)OCC(=O)c1ccccc1Cl	2	-4	-1	7	.	0
O=C1C2C3C=CC(C3)C2C(=O)N1CNc1ccc(O)cc1 (configuration not stated)	30*	34	-1	15	-16	.
CCOCCCNc1nc2c(C)cccn2c(=O)c1/C=C1\SC(=S)N(CC(C)C)C1=O	-28	-48	-2	-25	104*	-42
O=C(NCc1ccc(OC(F)(F)F)cc1)c1cccc2c1C(=O)c1ccc(N3CCC(Cc4ccccc4)CC3)cc1S2(=O)=O	.	.	.	122*	.	-15
O=C(NCc1cccc(F)c1)c1cccc2c1C(=O)c1ccc(N3CCC(Cc4ccccc4)CC3)cc1S2(=O)=O	.	.	.	137*	.	39*
COC(=O)CCCC1=CC2=CC(=O)C(C)(OC(=O)c3cnc4ccccc4n3)C(=O)C2=CO1 (configuration not stated)	95*	114*	-67*	94*	.	.
Cc1[nH][nH]c(=O)c1C(c1ccccc1[N+](=O)[O-])C(C#N)C#N (configuration not stated)	12	8	2	2	2	-6
Cc1cc[n+](-c2nc3ccccc3nc2[N-]S(=O)(=O)c2ccccc2)cc1	17	17	0	12	12	2
SMILES	Bcl-xL primary	MCL1-BIM inh	MEX-5 binding	GLD-1 TGE inh	EBV gp42 inh	E coli Lon inh
Cc1ccc(Cl)cc1NC(=O)c1ccccc1OCC(=O)Nc1ccc(Cl)cc1	6	9	1	-2	-16	-6
O=C(c1ccccc1)c1ccc2nc(-c3ccco3)c(-c3ccco3)nc2c1	32*	38	1	0	11	-6
CC(C)Cn1c(SCC(=O)N2CCOCC2)nc2ccccc2c1=O	0	-2	.	6	.	-11
CCOC(=O)[C@]12Cc3c(cc(OC)c(OC)c3OC)[C@H]1N(C1CCCCC1)C(=O)c1cc(OC)ccc12	.	.	.	.	.	1
CCN1C=C(Cc2ccccc2C)C2=C(C1)C(c1ccccc1C)C(C#N)=C(N)O2 (configuration not stated)	11	12	5	25	13	-16
O=c1[nH]c(Nc2ccccc2Cl)cc2ccccc12	7	4	-1	2	.	-82
Cc1[nH]c(=O)[nH]c(=O)c1NC(=O)c1ccccc1[N+](=O)[O-]	.	.	.	.	.	-8
CNC(=S)N(C)/N=C1/C(=O)N(Cc2c(Cl)cccc2Cl)c2ccccc21	3	8	.	4	.	-3
COCCn1c(=S)[nH]c2ccc(N(C)C)cc2c1=O	32*	31	-2	17	22	14
O=C(NCc1cccc(F)c1)c1cccc2c1C(=O)c1ccc(N3CCCC3)cc1S2(=O)=O	.	.	.	55*	.	-111
CN1CCC[C@@H]1CCNC(=O)c1cccc2c1C(=O)c1ccc(N3CCCC3)cc1S2(=O)=O	.	.	.	12	.	-30
COc1ccc(-c2[nH]ncc2CNC(C)c2cn(C)nc2C)c(F)c1 (configuration not stated)	68*	13	3	8	-15	-1
O=C1OC(/C(=C\Nc2cc(Cl)ccc2O)[N+](=O)[O-])c2ccccc21 (configuration not stated)	1	-4	-26*	9	-2	-2
COc1cccc(-n2ccnc2SCC(=O)Nc2nccs2)c1	4	-5	-1	104*	-18	-9
COc1ccccc1Oc1ccc(NC(=O)c2ccc(Cl)cc2)cc1	2	1	-1	-12	-5	-11
Cc1ccc(C(=O)N2CCN(c3ccc([N+](=O)[O-])cc3)CC2)o1	1	0	2	0	.	-11
O=C(C1=NN(c2ccccc2)C2C(=O)N(c3cccc(Cl)c3)C(=O)C12)c1ccccc1 (configuration not stated)	32*	14	.	5	74*	-40
Cc1cccc(CN2C(=O)N/C(=C/c3ccc(C)s3)C2=O)c1	-56	-74	-29*	-81	-97	-75
CC1(C(=O)NCc2cccc(C(F)(F)F)c2)CCN1C1Cc2ccccc2C1 (configuration not stated)	.	.	.	.	.	-16
O=C(CN(C(=O)CCC(=O)Nc1nccs1)c1ccccc1F)NCc1ccc(F)cc1	2	6	2	-7	.	4
COc1ccc(NC(=O)c2noc3c2CCC3)cc1	10	36	-3	0	31	2
